In PubChem BioAssay (NCATS):
Results filed as inconclusive are left out. Unmarked numbers belong to inactive results. Activity calls are given as the source filed them. The call rests on the fitted dose curve; in most records, active means well fitted inhibition curve with a large enough effect; inconclusive means small, poorly fitted or top-dose-only effect; inactive means no such curve, though single readings can be large or run the other way.

target: Retinaldehyde dehydrogenase 3 (Homo sapiens) (UniProt P47895); test: qHTS for Inhibitors of the Aldehyde Dehydrogenase Family (ALDH1A3) Confirmatory screens (AID 2061311); conditions: ALDH inhibition qHTS; series mostly up to 46 µM; activity change, negative = inhibition: at the top concentration; further: nearly all actives have a fitted effect of over 60% in size
On the % scale 0 is the no-effect control and ±100 the full control effect; potency means the concentration at half of the fitted maximal effect.

Row | Compound | Potency | activity change, negative = inhibition | outcome
1 | CC(C)CCN(C)Cc1ccc(-c2ccccc2)cc1 | 4.19 µM (active) | – | –
2 | CCOC(=O)c1[nH]c2c(c1C)C(=S)CC(c1ccco1)C2 (stereo not given) | 12.7 µM (active) | – | –
3 | Cc1ccc(-c2cc(C(=O)NCc3cccc(F)c3)nn3cnnc23)cc1 | 8.91 µM (active) | – | –
4 | CC(=O)N1CCN(c2ccc(NCc3ccco3)cc2)CC1 | 10.1 µM (active) | – | –
5 | CC(=O)c1ccc(N2CCN(C(=O)CCS(=O)(=O)c3ccc4c(c3)oc(=O)n4C)CC2)cc1 | 16.2 µM (active) | – | –
6 | CC(C)(C)c1ccc(S(=O)(=O)c2cnc(SCC(=O)Nc3ccc(F)c(Cl)c3)[nH]c2=O)cc1 | – | -18.6% | –
7 | O=C1Nc2ccc(Cl)cc2/C1=C\c1cc(Cl)c(O)c(Cl)c1 | – | -47.5% | –
8 | COc1cc(NS(=O)(=O)c2cccc([N+](=O)[O-])c2)c2ncccc2c1 | 5.65 µM (active) | – | –
9 | CN(C)c1ccc(-c2cc[nH]c(=O)c2N)cc1 | 20.1 µM (active) | – | –
10 | O=C1Nc2cc(Cl)ccc2/C1=C\c1cc(Cl)c(O)c(Cl)c1 | – | -9.23% | –
11 | Cc1sc(NC(=O)Cc2ccc3c(c2)OCO3)nc1-c1ccc2c(c1)CCN2 | 12.7 µM (active) | – | –
12 | Cc1cc(C)nc(NC(=S)N2CCN(c3ccc4cn(C)nc4c3)CC2)c1 | 15.9 µM (active) | – | –
13 | NC(=O)C1CCN(c2nc(-c3ccc4ccccc4c3)cs2)CC1 | – | – | inactive
14 | Cc1ccc(S(=O)(=O)Nc2cnccc2C(=O)Nc2nc(C(=O)O)cs2)cc1 | 20.1 µM (active) | – | –
15 | O=C(C1CCN(Cc2ccccc2-c2ccccc2F)CC1)N1CCN(Cc2ccccc2)CC1 | – | -4.62% | –
16 | COc1ccc(C(=O)N(Cc2ccco2)Cc2ccco2)c(O)c1 | – | – | inactive
17 | CCC(=O)Nc1ccc(S(=O)(=O)NCc2ccc3c(c2)CCN3C(=O)c2ccc(C)cc2)cc1 | – | -1.39% | –
18 | O=C(O)CN1C(=O)/C(=C/c2ccc(-c3cccc(Cl)c3)o2)SC1=S | – | -10.3% | –
19 | CC(=O)c1c(C)n(-c2cccc(C)c2)c2ccc(OC(=O)COc3ccccc3)cc12 | – | -2.83% | –
20 | CCOC(=O)c1c(C)n(-c2ccc(OC)cc2)c2ccc(OC(=O)COc3ccccc3)cc12 | – | 8.76% | –

Row | Compound | Potency | activity change, negative = inhibition | outcome
21 | COc1cccc(S(=O)(=O)N2CCC3(CC2)CC(CC(=O)NC2CC2)CCO3)c1 (stereo not given) | – | – | inactive
22 | CN1CCN(c2ccc(NC(=O)CN(C)Cc3c(O)ccc4ccccc34)cc2)CC1 | 22.5 µM (active) | – | –
23 | COc1cccc(CNC(=O)c2ccc3c(c2)sc2nc(-c4ccccc4)cn23)c1OC | – | -1.54% | –
24 | O=C1Cc2cc(S(=O)(=O)N3CCN(c4ccc(F)cc4)CC3)ccc2N1 | – | – | inactive; activator [at 85.7 µM]
25 | CCOC(=O)C1CCN(C(=O)C(C)(C)NC(=O)Nc2ccc(N(C)C)cc2)CC1 | 14.2 µM (active) | – | –
26 | CC(=O)N1CCN(c2ccc(NCc3ccc4c(c3)OCO4)cc2)CC1 | 11.3 µM (active) | – | –
27 | Cc1nc(C(C)Nc2ncnc3ccc(-c4ccc5c(c4)OCO5)cc23)cs1 (stereo not given) | – | -12.1% | –
28 | COc1ccc(C2=NN(CC(=O)NCCc3ccc(OC)c(OC)c3)C(=O)CC2)cc1 | – | -10.9% | –
29 | O=C(O)c1ccc2c(c1)C(=O)N(CCc1ccc(O)cc1)C2=O | – | -11% | –
30 | COc1ccc(-n2c(C)c(C(C)=O)c3cc(OC(=O)c4ccc(C)cc4)ccc32)cc1 | – | -1.16% | –
31 | COc1ccc(C2Nc3ccccc3C(=O)N2Cc2ccco2)cc1COc1ccc(N)cc1 (stereo not given) | – | -17.5% [at 0.022 µM] | –
32 | O=C1Cc2cc(S(=O)(=O)N3CCNCC3)ccc2N1 | – | -13.1% | –
33 | CN(C)c1cccc(-c2cnc(N3CCC(c4ncc[nH]4)CC3)s2)c1 | 4 µM (active) | – | –
34 | Cc1ccc(C(=O)NCC(c2ccc3c(c2)OCO3)N2CCN(c3ccc(F)cc3)CC2)cc1 (stereo not given) | – | 4.67% | –
35 | O=S1(=O)N=C(Oc2cccc3ccccc23)c2ccccc21 | 5.04 µM (active) | – | –
36 | COc1ccc(Cl)cc1C(=O)NCc1nnc2cc(-c3nc(C)no3)ccn12 | – | -7.9% | –
37 | COc1ccc(C2=Nn3c(nnc3-c3ccccc3OC)SC2)cc1OC1CCCC1 | 22.4 µM (active) | – | –
38 | Cc1ccc(CCN2C(=O)c3ccc(C(=O)O)cc3C2=O)cc1 | – | -13.6% | –
39 | CC(=O)N1CCN(c2ccc(NCc3ccc(Br)o3)cc2)CC1 | 17.9 µM (active) | – | –
40 | CC(=O)Nc1sc2c(c1-c1csc3ccccc13)CCNC2 | – | -14.2% | –
